# The campaign covered roughly 310,000 compounds. About 2,200 (0.71%) showed an effect of 50% or more. Effects have a minus sign here. Shown is part of a subset that was picked to be rich in strong results.
# Biological target: human ether-à-go-go-related gene (hERG) potassium channel (human, UniProt Q12809)
# Assay: primary screen, population patch clamp on CHO cells stably expressing hERG; higher = less effect of the substance
# Sequence of human ether-à-go-go-related gene (hERG) potassium channel (Q12809 whole entry, looked up): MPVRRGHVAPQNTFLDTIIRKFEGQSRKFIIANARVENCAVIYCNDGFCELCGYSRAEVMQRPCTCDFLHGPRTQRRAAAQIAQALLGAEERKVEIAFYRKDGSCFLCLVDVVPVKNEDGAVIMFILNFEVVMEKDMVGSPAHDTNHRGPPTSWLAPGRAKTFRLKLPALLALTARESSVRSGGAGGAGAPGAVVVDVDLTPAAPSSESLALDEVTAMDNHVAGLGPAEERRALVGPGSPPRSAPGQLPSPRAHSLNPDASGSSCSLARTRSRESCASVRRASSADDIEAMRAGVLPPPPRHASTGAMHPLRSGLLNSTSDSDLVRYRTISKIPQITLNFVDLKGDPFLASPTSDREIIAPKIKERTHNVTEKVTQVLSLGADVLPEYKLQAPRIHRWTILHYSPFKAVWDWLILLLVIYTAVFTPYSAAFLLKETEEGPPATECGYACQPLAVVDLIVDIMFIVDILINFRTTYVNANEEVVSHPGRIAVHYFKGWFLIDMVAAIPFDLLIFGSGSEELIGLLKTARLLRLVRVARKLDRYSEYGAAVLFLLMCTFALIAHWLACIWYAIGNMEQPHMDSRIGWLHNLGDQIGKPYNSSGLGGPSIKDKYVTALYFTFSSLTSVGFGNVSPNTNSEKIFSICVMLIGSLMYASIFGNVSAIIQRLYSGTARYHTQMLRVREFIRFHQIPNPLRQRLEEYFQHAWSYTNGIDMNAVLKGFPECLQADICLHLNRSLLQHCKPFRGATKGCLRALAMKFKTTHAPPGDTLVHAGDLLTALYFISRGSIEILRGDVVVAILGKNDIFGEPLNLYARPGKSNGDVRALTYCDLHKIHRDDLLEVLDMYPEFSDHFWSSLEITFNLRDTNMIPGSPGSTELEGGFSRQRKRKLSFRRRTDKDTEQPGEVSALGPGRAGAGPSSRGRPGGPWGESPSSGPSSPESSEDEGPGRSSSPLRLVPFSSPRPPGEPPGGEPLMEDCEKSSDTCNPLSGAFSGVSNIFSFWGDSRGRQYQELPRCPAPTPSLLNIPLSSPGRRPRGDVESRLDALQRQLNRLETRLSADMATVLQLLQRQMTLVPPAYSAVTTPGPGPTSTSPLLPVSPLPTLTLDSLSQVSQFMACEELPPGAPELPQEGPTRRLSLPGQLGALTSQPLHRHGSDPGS
row,SMILES,"hERG current change (%, negative = inhibition) at 1uM"
1,O=[N+]([O-])c1cccc(N(CC(O)CN2CCCCC2)S(=O)(=O)c2ccccc2)c1 (centres unmarked),-24.2%
2,O=C(NC1CCCN(c2ccc(C(F)(F)F)cn2)C1)c1ccnc(Cl)c1 (centres unmarked),-9.21%
3,CCCCNC(=O)N1CCCN(c2ccc(C#N)cn2)CC1,-11.6%
4,O=C(Nc1ccc(Cn2nnc3ccccc32)cc1)c1ccco1,9.6%
5,COc1ccc(Br)cc1C(=O)Nc1cccc(C)c1C,2.14%
6,CCOc1ccc(C2c3c(oc4cc(C)c(C)cc4c3=O)C(=O)N2CCCN(C)C)cc1OC (centres unmarked),4.1%
7,CC(=O)c1ccc2c(c1)OCCOCCOCCOCCOCCO2,-11.8%
8,Cc1ccc(C(=O)Nc2cccc(C(F)(F)F)c2)cc1NC(=O)c1csc(-c2ccncc2)n1,-17.1%
9,N=c1c(C(=O)NCCc2ccccc2)cc2c(=O)n3ccccc3nc2n1Cc1ccco1,-67.5%
10,O=c1c(Cl)c(NCc2ccco2)cnn1C12CC3CC(CC(C3)C1)C2,4.54%
11,CCC(=O)c1ccc(N2CCN(C(=O)c3ccc(F)cc3)CC2)c(F)c1,-10.2%
12,CCCCOc1ccc(NC(=O)CN2CCN(Cc3ccccc3)CC2)cc1,1.72%
13,Cc1cccc(OCC(=O)N2CCN(Cc3ccc([N+](=O)[O-])cc3)CC2)c1.O=C(O)C(=O)O,-60.5%
14,CCOC(=O)c1cnc2ccccc2c1NCCO,-15.2%
15,CC(=O)c1cc2c(cc1NC(=O)CSc1nc3ccccc3[nH]1)OCO2,-2.99%
16,Cc1ccc(Sc2cc(NCCCO)c([N+](=O)[O-])c3nonc23)cc1,5.43%
17,O=C(/C=C/c1cccc([N+](=O)[O-])c1)N1CCN(Cc2ccccc2)CC1,-20.3%
18,CC1CN(CCOc2ccc([N+](=O)[O-])cc2)CC(C)O1.O=C(O)C(=O)O (centres unmarked),-13.6%
19,Cl.O=C(c1ccc(Cl)cc1)N1CCN(CCc2ccccn2)CC1,-53.7%
20,COc1ccc(C[C@H]2CN3C(=NC[C@H]3C)N2CCNC(=O)CCC2CCCCC2)cc1,-51.9%

row,SMILES,"hERG current change (%, negative = inhibition) at 1uM"
1,O=C(C[n+]1ccc(C(=O)N/N=C/c2ccc(Cl)cc2Cl)cc1)c1ccccc1.[Br-],-63.3%
2,O=C(COc1ccc(Cl)cc1)N1CCN(Cc2ccccc2)CC1,3.32%
3,N#Cc1ccc(Cn2ccnc2C(=O)Nc2ccccc2)cc1,-86.8%
4,CCOC(=O)C1=C(N)OC2=C(C(=O)CC(C)(C)C2)C1c1ccco1 (centres unmarked),-7.98%
5,C/C(Cl)=C/Cn1c(SC(C)C)nc2c1c(=O)[nH]c(=O)n2C,6.96%
6,COc1ccc(OCC(=O)Nc2ccc(OC)c(S(=O)(=O)N3CCCCC3)c2)cc1,-2.82%
7,N=c1c(C(=O)NCc2ccc3c(c2)OCO3)cc2c(=O)n3ccccc3nc2n1CC1CCCO1 (centres unmarked),-84.2%
8,CCOC(=O)CC1C(=O)NCCN1S(=O)(=O)c1ccc(Br)cc1 (centres unmarked),6.26%
9,O=C1c2ccccc2C(=O)N1Cc1cccnc1,15.6%
10,CCC(=O)Nc1nnc(S(=O)(=O)N(CC)c2ccc(OC)cc2)s1,23.9%
11,COCCNC(=O)c1ccccc1NC(=O)c1ccccc1N(C)S(=O)(=O)c1ccc(C)cc1,8.36%
12,COC(=O)C(C(=O)Nc1cccc(Cl)c1C)C1CCCC1 (centres unmarked),5.04%
13,CN(C)CCCN=Cc1c(O)n(Cc2ccccc2)c(=O)c2ccccc12,-25.5%
14,O=C(Nc1c(C(=O)N2CCC(N3CCCCC3)CC2)oc2ccccc12)c1ccc(F)cc1,-47.7%
15,OCCC1CN(Cc2ccc(Oc3ncccn3)cc2)CCN1Cc1ccc(F)c(F)c1 (centres unmarked),8.89%
16,COc1ccc(S(=O)(=O)N2CCCC2CNC(=O)C(=O)NC2CCCCCC2)cc1 (centres unmarked),-3.96%
17,COc1ccc(CNS(=O)(=O)c2c(C(=O)N3CCCCCC3)c(C)n(C)c2C)cc1,10.5%
18,COCCn1c(SCC(=O)N2CC(=O)Nc3ccccc32)nc2ccccc2c1=O,-3.74%
19,CC[N+](C)(C)CCN(Cc1ccc(Cl)cc1)c1ccccn1.[Br-],-33.2%
20,CCN(c1ccccc1)S(=O)(=O)c1cccc(C(=O)NCC2(N(C)C)CCCCC2)c1,-11%

row,SMILES,"hERG current change (%, negative = inhibition) at 1uM"
1,Cc1ccccc1CCN1CCCC(CN(C)C(=O)C(=O)c2ccco2)C1 (centres unmarked),-17.7%
2,CCCN1CCC(=O)N([C@H](CSc2ccccc2)c2ccccc2)CC1,-82.2%
3,O=C(CCN1CCN(c2ccccc2F)CC1)Nc1ccccc1Cl,7.43%
4,CCc1nnc(NC(=O)C2CCC2)s1,3.46%
5,C=C1CC2C3CC[C@@]4(OCOC45COCO5)[C@@]3(C)C(O)CC2[C@@]2(C)CCC(=O)C=C12 (some centres unmarked),13.6%
6,C=CCOc1ccccc1CN1CCC(CO)(CCOc2ccccc2)CC1,-61.4%
7,Cc1ccc(C#CC[N+]2(CC#Cc3ccc(C)cc3)CCCCC2)cc1.[Br-],-51.8%
8,CC(C)(C)c1ccc(CSc2cnn(C(C)(C)C)c(=O)c2Cl)cc1,15.7%
9,CCOC(=O)N1CCN(c2ccnc3cc(Cl)ccc23)CC1,-36.7%
10,Clc1ccc(Oc2nc(N3CCOCC3)nc(N3CCOCC3)n2)c(C2CCCCC2)c1,10.6%
11,O=c1cc(-c2ccccc2)oc2ccccc12,13%
12,CCCCn1nnc(NC(=O)c2ccc(-c3ccccc3)cc2)n1,13.7%
13,CC(CN1C(C)CCCC1C)OC(=O)c1ccccc1Br.Cl (centres unmarked),4.15%
14,CCCCN(C)C(=S)Nc1ccc2nc(N3CCN(CC)CC3)cc(C)c2c1,-46.4%
15,O=C(COn1nnc2ccc(Cl)cc21)NCc1ccccc1,0.51%
16,Br.Cc1ccc(C)c(C(=O)CN2C3=NCCCN3c3ccccc32)c1,-43%
17,O=C(N/C(=C/c1cccs1)C(=O)N1CCOCC1)c1ccco1,9.85%
18,Cc1ccc(Cn2c(N)c(S(=O)(=O)c3cccs3)c3nc4ccccc4nc32)cc1,5.35%
19,CCS(=O)(=O)c1ccc(O)c(NC(=O)COc2ccccc2)c1,12.6%
